Experimental data: ChEMBL document CHEMBL4513216, “Probing the Open Global Health Chemical Diversity Library for Multistage-Active Starting Points for Next-Generation Antimalarials” (ACS Infect Dis, 2020)
About 2,700 (4%) of roughly 68,000 compounds showed an effect of 50% or more. Many of the other results were omitted from the sample, so strong results are more common in it than they were.

Each compound was assayed on Plasmodium berghei (assay: Screen against P. berghei liver stage (PbLuc), transformed with Luciferase, at 2uM). Settings: tested at 2 uM.
Type: functional, HepG2

Compound	INHIBITION [%]
CCn1nnc2c1C(COCCN(C)C)CN(S(C)(=O)=O)C2 (centres undefined)	34.19
COc1ccc(C(=O)NCc2ccco2)nn1	65.1
Cc1cccc(N2CCN(CCNC(=O)C(C)n3cncn3)CC2)c1 (centres undefined)	12.88
COCCCNC(=O)C(C)n1nc(-c2ccco2)cc(N)c1=O (centres undefined)	-1.32
CCCS(=O)(=O)N1C[C@@H]2CN(Cc3ccoc3)CCO[C@@H]2C1	33.4
O=C(Nc1nccs1)N(CCO)Cc1ccsc1	-14.3
Cc1cnnn1Cc1nnn2c1CN(Cc1cccs1)CCC2	12.29
CCn1ncc(S(=O)(=O)NC(C)c2cc(OC)ccc2OC)c1C (centres undefined)	0.08
Cc1c(NC(=O)CN2CCN(C3CCCC3)C(=O)C2)cnn1C	17.24
Cc1ncsc1C(=O)N(C)CCc1ccncc1	-3.38
CCOC(=O)CNC(=O)N1CCOC(Cc2ccc(OC)cc2)C1 (centres undefined)	55.66
Cc1c(C2CC2)n[nH]c1NC(=O)C1CCCN(C(=O)NCC(C)C)C1 (centres undefined)	-7.81
Cc1cc(CN2CCC3(CC2)CC(C(=O)O)N(C(=O)C2CC2)C3)oc1C (centres undefined)	9.11
CN1CC2(CCN(C(=O)c3[nH]cnc3-c3ccccc3)C2)OC1=O (centres undefined)	14.96
CC(=O)Nc1nc(COc2nc(C)no2)cs1	-4.89
Cc1ccc(C(CC(=O)O)NC(=O)CCc2cccs2)cc1 (centres undefined)	-34.12
O=C([C@H]1C[C@H]2OCC[C@H]2N(C(=O)c2ccncc2)C1)N1CCCCO1	-34.26
c1cncc(-c2noc(C3CN(Cc4cccs4)C3)n2)c1	51.71
COC(=O)C1CCN(C(=O)c2nnc3ccc(Cl)cc3n2)CC1	24.52
OCCc1ccccc1-n1ccnc1-c1cn(C2CCNCC2)nn1	5.78
O=C1CN(C(=O)c2cc3c(F)cc(Br)cc3[nH]2)CCN1	-10
O=C(Nc1ccccc1)N1C2CCC(O)(CC2)C1CN1CCOCC1 (centres undefined)	11.94
Cc1ccc(CN2C[C@@H](N(C)C)[C@H]3OCCC[C@H]32)o1	39.57

Compound	INHIBITION [%]
CCc1nc(NC(=O)NCCc2cccc(C)n2)nn1C	21.14
O=C(NCc1cc(-c2ccccc2)no1)NC1CCCCNC1=O (centres undefined)	65.38
Cn1cc(I)c(C(=O)NCCCn2cc(Br)cn2)n1	-6.71
O=C(c1ccccc1F)N1CCOC(c2nc(-c3ncccn3)no2)C1 (centres undefined)	-14.56
CCn1nc(C)c2c1cnn2CCNS(C)(=O)=O	15.46
COc1ccc(-c2ncc(-c3nccn3CCN(C)C)cn2)cc1	10.63
Cc1ccc(CN2CCOC3(CCN(C(=O)C4CCOC4)CC3)C2)cc1 (centres undefined)	69.37
CN1CCC(N(C)CCC(=O)N2CCC(OCc3ccccc3)CC2)C1 (centres undefined)	-83.25
Cc1nc(N)ncc1C(=O)N1CCCC1(C)C(=O)N(C)C (centres undefined)	50.17
C=C(C)COc1ccccc1CN1CCCC(C(=O)NCCCO)C1 (centres undefined)	-25.95
CN(C)C[C@@H]1CN(C(=O)c2cc(F)ccc2F)C[C@@H]1CO	-0.3
Fc1cccc(C2(CNC3CCOC4(CCOCC4)C3)CCOCC2)c1 (centres undefined)	-8.87
Cc1cc(Cn2cc(C(C)Cc3ccc4c(c3)OCO4)nn2)n[nH]1 (centres undefined)	49.88
COc1ccccc1C(NCc1ccc(SC)cc1)c1nccn1C (centres undefined)	16.26
COCC1CCN(c2ccnc3ccsc23)C1 (centres undefined)	15.84
O=C1NC2(CCN(Cc3cccnc3)CC2)CC1c1cccnc1 (centres undefined)	-22.79
Cc1ccc(C(=O)N2CCC3(CCN(c4ccsc4)C3=O)C2)cn1 (centres undefined)	52.66
c1cnc(N2CCCC(NCc3ccc(-n4ccnc4)cc3)C2)nc1 (centres undefined)	1.91
Cc1csc2c(=O)n3c(nc12)CCN(C(=O)c1ccccn1)CC3	-25.54
CCc1ccccc1OC1CN(C(=O)c2ccnc(OC)c2)C1	72.94
Cn1c(N)nnc1SCc1c(F)cccc1Br	-3.53
O=C(Cn1cc(C(=O)O)cn1)Nc1c(Cl)cccc1Cl	6.26
Cc1cc(C)c(S(=O)(=O)Nc2cccc3c2OCCO3)cc1C(=O)O	-49.16

Compound	INHIBITION [%]
CS(=O)(=O)N1CCC[C@H]1c1ncnn1-c1ccc2c(c1)OCO2	-13.17
Oc1coc2cc(OC[C@@H]3CCCN4CCCC[C@H]34)ccc12	-61.71
CN(C)CC(=O)N1CCc2sc(C(=O)N3CCN(C)CC3)cc21	34.93
O=C(CC[C@@H]1CCCN2CCCC[C@H]12)NCCc1nc(O)cc(O)n1	51.77
Cc1cc2c(=O)n3c(nc2s1)CCN(C(=O)c1cnn(C)c1)CC3	-18.04
COC(=O)c1cccc2nc([C@H]3CCN(C4CCN(C)CC4)C3)oc12	21.06
O=S(=O)(NC1CCC12CCN(CC1CCOCC1)CC2)c1ccccc1 (centres undefined)	51.36
Cn1ccc2c(C(=O)N3CCN(C(=O)C4CCCC4)CC3)cccc21	16.64
CC(C)(C)CC(=O)Nc1ncn(CC(=O)NCc2ccccc2)n1	-34.98
Cc1cc(C(=O)N2CCN(S(C)(=O)=O)[C@@H](C)C2)c(F)cc1F	1.27
c1ccc(Cn2cc3c(n2)C(COCC2CC2)OCC3)nc1 (centres undefined)	7.73
CCC(CC)NC(=O)c1ccc2nnc(C3CCN(C(C)=O)C3)n2c1 (centres undefined)	30.75
Cc1ccc(C(=O)O)cc1S(=O)(=O)N(CC(C)O)c1ccccc1 (centres undefined)	11.33
CSC(C)C(=O)NS(=O)(=O)c1ccc(F)c(C(F)(F)F)c1 (centres undefined)	51.48
Cn1cnnc1C1CCCN(C(=O)c2cc(Cl)c3c(c2)OCO3)C1 (centres undefined)	3.9
N[C@H]1CN(C(=O)c2ccccc2OCc2ccccc2)C[C@@H]1C1CC1	13.86
Cc1csc(CN(CC2CCCO2)C(=O)c2cccnc2C)n1 (centres undefined)	-5.92
CCOCCN1CCN(Cc2cccc(C(=O)N(C)C)c2)CC1CC (centres undefined)	50.05
Cc1cccc(COc2ccc(C(C)NC(=O)CNC(N)=O)cc2)c1 (centres undefined)	32.26
CCC1=N[C@@]2(CC[C@@H]3CN(Cc4ccc(Cl)cc4)C[C@@H]32)C(=O)N1C	17.51
Cc1cc(C)n(CC2CCCN2C(=O)c2ccc3c(c2)OCCO3)n1 (centres undefined)	4.07
Cn1nc(Cn2cccc2)c2c1CN(Cc1ccsc1)C2	-6.88
Clc1cnc(NCc2ccccc2N2CCOCC2)nc1	-2.35

Compound	INHIBITION [%]
COc1ncccc1NC(=O)N(Cc1ccc(C)o1)C1CC1	51.21
CN(C)S(=O)(=O)N1CCO[C@H]2[C@H](Oc3cccnc3)CC[C@@H]21	-16.75
O=C(CCNc1ncccn1)NCc1cccc(OC(F)F)c1	52.3
O=C(CCn1cccn1)NS(=O)(=O)N1CCCc2ccccc21	-1.45
CC(C)(C)n1cc(C(=O)O)c(-c2ccc(F)cc2F)n1	52.98
CCn1cnnc1CNC(=O)N1CCC(O)CC1	-0.05
COc1ccnc(N2CCN(CC(O)CN3CCOCC3)CC2)n1 (centres undefined)	58.05
COc1ccc2c(c1)OCC(CNC1CCc3ncnn3C1)=C2 (centres undefined)	-34.12
CNc1nc(N2CCC3(CCCNC3=O)C2)nc2c1CCC2 (centres undefined)	56.49
COCCNc1ccc(CC2CCCN(Cc3c[nH]cn3)C2)nn1 (centres undefined)	-35.23
N#Cc1ccc(SCCOCCO)c(Cl)c1	53.63
COCc1cnc2n1CCN(C1CCCC1)C2C (centres undefined)	0.42
CC1CN(C(=O)CN(Cc2ccco2)Cc2cccs2)CCO1 (centres undefined)	26.78
Cn1c(N)nnc1SCc1ccc(Cl)cc1Br	45.82
CCCN(C)S(=O)(=O)N1CCCC1c1ccco1 (centres undefined)	-3.57
Cc1ccc(Nc2nccc(C3CCCN(CC(=O)N(C)C)C3)n2)nc1 (centres undefined)	-28.81
CCOCC1CN(S(C)(=O)=O)Cc2cnn(C)c21 (centres undefined)	18.97
CCCC1COCCN1Cc1ccc(C(=O)O)cc1 (centres undefined)	55.7
COc1cccc(CC(=O)N2CC[C@@H](OC)[C@@H]2Cc2cccnc2)c1	8.18
COCc1cc(N2CCOC(c3ccc(Cl)c(Cl)c3)C2)ncn1 (centres undefined)	-16.62
COc1cccc(-n2nnc(C(=O)N3CCN(C)CC3C)c2C)c1 (centres undefined)	89.42
CCn1cc(NC(=O)C2CCN(CC(=O)NC(C)(C)CC)CC2)cn1	7.13
O=C(c1ccc(F)c(F)c1)N1C[C@H]2CNC[C@H]2C1	-9.69

Compound	INHIBITION [%]
Cc1oncc1C(=O)N1CC[C@H]2C[C@H](c3ccncn3)O[C@@H]2C1	52.34
CCS(=O)(=O)N1Cc2c(Cn3ccnc3)nn(C(C)C)c2C1	3.72
Cc1cc(CN2CCC(c3cc(Cc4ccccc4)n[nH]3)CC2)[nH]n1	-3.32
CSc1ncccc1C(=O)NCc1ccc(N(C)C)cc1	10.65
Fc1cccc(Cl)c1CN1CCn2c(nnc2C2CC2)C1	7.67
Cc1ccnc(OC[C@]23COC[C@H]2CN(C(=O)Cc2ccsc2)C3)n1	11.1
Cc1ccc(NC(=O)Cn2ccc3c(=O)n(C)ccc32)cc1F	41.86
Cc1ccc(N2CC[C@H]3O[C@@H](C(=O)N4CCCO4)CC[C@H]32)nn1	-28.58
CCS(=O)(=O)N1CCc2ccc(NC(=O)Nc3cccc(SC)c3)cc21	47.4
O=C(O)c1ccccc1-c1ccc(CNC(=O)C2CCOCC2)cc1	22.95
O=C(CC1CCN(c2cccnn2)CC1)NCCO	68.96
Cc1cccc(N2CCC3(CCCN3Cc3cn(C)nc3C)CC2)n1	50.32
Fc1ccc(-c2c[nH]c([C@@H]3COCCN3)n2)cc1	32.59
O=C(NCC1CCOCC1)c1cc(-c2ccncc2)c2cnccc2n1	10.89
CN(Cc1ncc(C(C)(C)C)o1)C1CCCN(c2cccnn2)C1 (centres undefined)	51.21
Cc1ccc(N2CCCC(N(C)Cc3cc(C)on3)C2)nn1 (centres undefined)	-1.21
Cc1ccn(CC(=O)NCCCOc2ccccc2F)c(=O)c1	15.2
COCCNc1ncc(-c2cccc(OC)c2)c(-c2nccn2C)n1	54.87
CN(Cc1noc(C2CC2)n1)C1CCN(Cc2nnc(C3CC3)o2)C1 (centres undefined)	51.19
Cc1cccc(Nc2ccc(C3CCCCN3)cn2)n1 (centres undefined)	30.53
CC1CN(C(=O)c2cnn(-c3ccccn3)c2C(C)C)CC(C)(C)O1 (centres undefined)	-4.15
Cc1cc(C)c(C(=O)N2CCOC(CCN(C)C)C2)o1 (centres undefined)	-36.52
